Screening data (PubChem)
TGFb inhibitor: blocks TGF-b signaling; Potency, µM (titrated, usually from 46.1 µM), inactives show at the top dose activity, negative = inhibition, usual class: inhibitors; HepG2 CAGA-GFP TGF-b/SMAD3 reporter, GFP fluorescence, 18 h; TGF-beta stimulated, 500 pg/mL final; actives 1.2% (n = 410,000); also: potency is read from the fitted curve at half-maximal effect; % is scaled to controls: 0 for no effect and ±100 for the full control effect; nearly all actives have a fitted effect of over 65% in size
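GFP signal (ex488/em500-530) from TGF-beta-stimulated HEPG2 CAGA-GFP cells, 500 pg/mL final, 18 h at 37 degrees C in DMEM plus 1% FBS, normalized to unstimulated and DMSO-stimulated controls.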
DT40 TDP1 no CPT: qHTS for Inhibitors of human tyrosyl-DNA phosphodiesterase 1 (TDP1): qHTS in cells in absence of CPT; DT40 Tdp1-/- hTDP1 cells, no CPT, ATP luminescence, 48 h; Potency, µM (doses to about 46.2 µM), without a hit: top-dose activity change, negative = growth inhibition, hits mostly inhibitors; actives 15% (n = 420,000); also: potency is read from the fitted curve at half-maximal effect; % is scaled to controls: 0 for no effect and ±100 for the full control effect; nearly all actives have a fitted effect of over 55% in size
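Chicken DT40 Tdp1-/- cells complemented with human TDP1, screened without camptothecin (DMSO vehicle only), 400 cells/well. Compounds pin-transferred, cells incubated at 37 °C for at least 48 hr. Growth read as ATP-dependent luminescence (CellTiter-Glo, 30 min at RT).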
HepG2 viability: HepG2 cytotoxicity, counter-screen for TGF-b inhibitors. HepG2 CAGA-GFP viability, ATP luminescence, 18 h. AID 588856. Potency, µM (doses to about 46.1 µM), for inactives: at the highest dose activity change, negative = cytotoxicity, usual class: cytotoxic. actives 0.76% (n = 410,000); also: potency is read from the fitted curve at half-maximal effect
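CellTiter-Glo luminescence gave cytotoxicity after 18 hours at 37 degrees C. The cells were HepG2 CAGA-GFP in 1% FBS DMEM, stimulated with 500 pg/mL TGF-beta after compound addition. %Activity was normalised to no-cell wells (complete cell-killing) and DMSO (no toxicity), and curves were fitted and classified.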
ASM inhibitor: blocks human secretory acid sphingomyelinase | Potency, µM (series often up to 57.5 µM), for inactives: top-dose activity change, negative = inhibition, usual class: inhibitors | actives 0.006% (n = 340,000) | placental ASM, HMU-PC fluorogenic substrate, 60 min; also: potency is read from the fitted curve at half-maximal effect
Target sequence (P17405 47-631 limits assumed): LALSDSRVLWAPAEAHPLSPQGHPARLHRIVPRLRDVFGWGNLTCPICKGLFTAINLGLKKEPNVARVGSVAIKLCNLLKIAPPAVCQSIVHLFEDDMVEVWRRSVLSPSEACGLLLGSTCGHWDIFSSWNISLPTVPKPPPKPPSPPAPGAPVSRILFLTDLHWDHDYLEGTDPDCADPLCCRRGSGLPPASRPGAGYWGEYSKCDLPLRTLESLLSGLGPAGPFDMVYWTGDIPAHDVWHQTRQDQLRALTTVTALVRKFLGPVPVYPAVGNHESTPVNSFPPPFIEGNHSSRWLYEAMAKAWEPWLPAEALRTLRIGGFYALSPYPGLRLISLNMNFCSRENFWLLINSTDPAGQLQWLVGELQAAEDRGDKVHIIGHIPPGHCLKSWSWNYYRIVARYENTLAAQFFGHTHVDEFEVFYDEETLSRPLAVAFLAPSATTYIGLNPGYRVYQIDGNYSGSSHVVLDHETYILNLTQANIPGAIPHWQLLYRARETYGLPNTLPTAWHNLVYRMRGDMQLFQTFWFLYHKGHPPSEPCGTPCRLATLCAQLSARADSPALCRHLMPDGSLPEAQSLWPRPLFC
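HMU-PC0 cleavage (9 uM final) by human placental ASM, 60 min at 37 °C following 10 min compound exposure at RT; stopped at pH 10, fluorescence Ex 386/Em 447 nm.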
IL-1B inflam inh: inhibitors of inflammasome signaling (IL-1 beta secretion); THP-1 LPS/ATP IL-1B secretion, AlphaLISA, 16 h; active compounds read low; activity change, % at 57.5 µM; actives 4.7% (n = 360,000); in the data active = activity change below about -50%; inconclusive = mostly about -30% to -49%; also: % is scaled to controls: 0 for no effect and ±100 for the full control effect
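THP-1 cells pretreated 1 hr with compounds (up to 57.5 uM final), then stimulated with LPS (250 ng/mL final) plus ATP (1.25 mM final); secreted IL-1B measured by AlphaLISA after 16 hr, decreased signal indicating inhibition.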
TDP1 cell CPT: growth inhibition of DT40 Tdp1-/-;hTDP1 cells with camptothecin (screen for TDP1 inhibitors) | actives 12% (n = 420,000) | chicken DT40 Tdp1-/-;hTDP1 cells + 20 nM CPT, ATP luminescence, 48 h | Potency, µM (top dose mostly 46.2 µM), for the others: top-dose activity change, negative = growth inhibition, actives largely listed as inhibitors; also: potency is read from the fitted curve at half-maximal effect; % is scaled to controls: 0 for no effect and ±100 for the full control effect; nearly all actives have a fitted effect of over 55% in size
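Cell growth measured by CellTiter-Glo luminescence after a minimum 48 h, 37 C compound exposure with 20 nM CPT in Tdp1-knockout DT40 cells stably expressing hTDP1, seeded 400/well; qHTS titration format.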
* marks the source's active call; other numbers are inactive results. Compounds with a hit are over-represented: about 19% of the library has one in this group of screens. Unless noted, calls follow the shape of the dose curve; as a rule, active = well fitted curve in the direction sought with a large enough effect; inconclusive = small, poorly fitted or top-dose-only effect, or another doubt; inactive = no such curve, though single readings can be large; an effect the other way counts as inactive or inconclusive.

For O=C(Cn1cnc2c(cnn2-c2ccc(F)cc2)c1=O)N1CCCc2ccccc21 the results were TGFb inhibitor inconclusive, DT40 TDP1 no CPT -24%, HepG2 viability -6%, ASM inhibitor 0%, IL-1B inflam inh -17 and TDP1 cell CPT -3%.
N#CC1(NC(=O)CSc2nncn2-c2ccccc2F)CCCC1 was read as TGFb inhibitor 8%, DT40 TDP1 no CPT 3%, HepG2 viability -1%, ASM inhibitor 3%, IL-1B inflam inh 9 and TDP1 cell CPT -1%.
CC1(C)CC(=O)C=C(Nc2ccc([N+](=O)[O-])cc2)C1 was read as TGFb inhibitor 0%, DT40 TDP1 no CPT -5%, HepG2 viability 4%, ASM inhibitor -4%, IL-1B inflam inh 20 and TDP1 cell CPT -19%.
C=CCOC(=O)C1=C[C@@H](c2ccc(Br)cc2)[C@H](CCCO)[C@@H](OCC)O1 was read as TGFb inhibitor -23%, DT40 TDP1 no CPT inconclusive, HepG2 viability -24%, ASM inhibitor -8%, IL-1B inflam inh 2 and TDP1 cell CPT inconclusive.
`COc1ccc(-c2ccc3ccccc3n2)cc1OC` gave TGFb inhibitor 12%, DT40 TDP1 no CPT inconclusive, HepG2 viability -8%, ASM inhibitor 14%, IL-1B inflam inh -5 and TDP1 cell CPT 4%.
Screening O=C(CSc1nnc(-c2cccc(Br)c2)o1)NCC1CCCO1 (stereo not drawn) returned TGFb inhibitor 4%, DT40 TDP1 no CPT -18%, HepG2 viability 2%, IL-1B inflam inh -19 and TDP1 cell CPT -12%.
For CCOc1ccc(CCN2C(=O)C(=O)N([C@@H](CC(C)C)CN3CCC[C@H]3CN3C(=O)C(=O)NC[C@@H]3Cc3ccc(O)cc3)C[C@@H]2CC(C)C)cc1 the results were DT40 TDP1 no CPT inconclusive, IL-1B inflam inh -54* and TDP1 cell CPT inconclusive.
`COCCSc1ccccc1C(=O)Nc1cc(C)ccn1` gave TGFb inhibitor 0%, DT40 TDP1 no CPT 23µM*, HepG2 viability -13%, ASM inhibitor 3%, IL-1B inflam inh 10 and TDP1 cell CPT inconclusive.
Screening Cc1cccc(-n2cc(-c3ccccc3)c3c(N4CCOCC4)ncnc32)c1 returned TGFb inhibitor inconclusive, DT40 TDP1 no CPT inconclusive, HepG2 viability 10%, ASM inhibitor -7%, IL-1B inflam inh -67* and TDP1 cell CPT inconclusive.
Screening C[C@H](CO)N1C[C@H](C)[C@@H](CN(C)S(=O)(=O)c2cccs2)Oc2ccc(NC(=O)NC3CCCCC3)cc2C1=O returned TGFb inhibitor -15%, DT40 TDP1 no CPT inconclusive, HepG2 viability -27%, ASM inhibitor 2%, IL-1B inflam inh -26 and TDP1 cell CPT inconclusive.
Cc1ccc(NC(=O)c2nc(S(C)(=O)=O)ncc2N(Cc2ccccc2)Cc2ccco2)c(C)c1 was read as TGFb inhibitor 0%, DT40 TDP1 no CPT 18µM*, HepG2 viability -5% and TDP1 cell CPT 13µM*.
CC(C)(C)c1cc(OC(=O)C2CCCC2)ccc1O was read as TGFb inhibitor inconclusive, DT40 TDP1 no CPT 3.7µM*, HepG2 viability -54%, ASM inhibitor -8%, IL-1B inflam inh inconclusive and TDP1 cell CPT 5.2µM*.
`COc1cccc(C(=O)CC(=O)C(=O)Nc2ccc(C)cc2Cl)c1` gave TGFb inhibitor 0%, DT40 TDP1 no CPT inconclusive, HepG2 viability 0%, ASM inhibitor -1%, IL-1B inflam inh 31 and TDP1 cell CPT inconclusive.
`COc1ccc(-c2cc(C(F)(F)F)nc(SCC(=O)Nc3cc(C)on3)n2)cc1OC` gave TGFb inhibitor 1%, DT40 TDP1 no CPT -13%, HepG2 viability -59%, ASM inhibitor 148%, IL-1B inflam inh 0 and TDP1 cell CPT 2%.
For COc1ccc(CC(=O)Nc2c(C(=O)N3CCN(c4ncccn4)CC3)oc3ccccc23)cc1 the results were TGFb inhibitor 7%, DT40 TDP1 no CPT -20%, HepG2 viability 7%, ASM inhibitor -2%, IL-1B inflam inh -17 and TDP1 cell CPT -1%.
For O=C(NC(=O)c1ccccc1)Nc1ccc(-c2cc(C(F)(F)F)nn2-c2ccccc2)cc1 the results were TGFb inhibitor 8%, DT40 TDP1 no CPT -8%, HepG2 viability 13% and TDP1 cell CPT -27%.
Screening O=C1CCC(=O)N1c1ccc(S(=O)(=O)Nc2cccc(Br)c2)cc1 returned TGFb inhibitor 10%, DT40 TDP1 no CPT -10%, HepG2 viability 4%, ASM inhibitor -1%, IL-1B inflam inh 6 and TDP1 cell CPT 1%.
CCN(CC)S(=O)(=O)c1cc(NC(=O)COC(=O)c2c(C)noc2C)ccc1C was read as TGFb inhibitor -13%, DT40 TDP1 no CPT -20%, HepG2 viability -22%, ASM inhibitor -2%, IL-1B inflam inh -50* and TDP1 cell CPT inconclusive.
For Cc1ccc(C(=O)N2CCN(S(=O)(=O)c3ccc(C(C)C)cc3)CC2)s1 the results were TGFb inhibitor -9%, DT40 TDP1 no CPT inconclusive, HepG2 viability 2%, IL-1B inflam inh -22 and TDP1 cell CPT inconclusive.
`COCCNc1ccc2cc(S(=O)(=O)N3CCCCC3)ccc2n1` gave TGFb inhibitor -10%, DT40 TDP1 no CPT inconclusive, HepG2 viability -12% and TDP1 cell CPT -8%.
`CCOC(=O)c1cc2c(=O)n3ccccc3nc2n(CC2CCCO2)c1=NC(=O)/C=C/c1ccccc1` (stereo not drawn) gave TGFb inhibitor -2%, DT40 TDP1 no CPT 15µM*, HepG2 viability -17%, ASM inhibitor inactive, IL-1B inflam inh inconclusive and TDP1 cell CPT inconclusive.
For Cc1ccc(-c2[nH]c3ccccc3c2SCCN)cc1 the results were TGFb inhibitor inconclusive, DT40 TDP1 no CPT 15µM*, HepG2 viability -24%, ASM inhibitor -5%, IL-1B inflam inh -65* and TDP1 cell CPT inconclusive.
For CCc1ccccc1Nc1cc(C(=O)NCc2ccc(C)cc2)c2ccccc2n1 the results were TGFb inhibitor -17%, DT40 TDP1 no CPT inconclusive, HepG2 viability -33% and TDP1 cell CPT 21µM*.
c1ccc(CCn2nnc3ccccc32)cc1 was read as TGFb inhibitor 0%, DT40 TDP1 no CPT inconclusive, HepG2 viability 0%, ASM inhibitor 2%, IL-1B inflam inh 3 and TDP1 cell CPT inconclusive.
NNC(=O)CC12CC3CC(C1)CC(n1ncnn1)(C3)C2 was read as TGFb inhibitor 3%, DT40 TDP1 no CPT -11%, HepG2 viability -8%, ASM inhibitor -1%, IL-1B inflam inh 0 and TDP1 cell CPT -15%.
